# About 83,000 compounds went through this panel and 20% of them were active in at least one assay; those are over-represented in the sample as a whole.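 Results are percent growth after 48 hours of single-concentration exposure. 100 means growth as in untreated cells, lower positive values show inhibition; negative values down to -100 show cell death.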 A number with no mark means an inactive call. Activity calls are given as the source filed them. The calls were made as follows: active = growth percent below 10; inactive = the rest.
# Tests used:
# Assay in all cases: NCI-60 one-dose screen, 48 h (100 = growth as untreated, 0 = no growth, -100 = all killed)
# Settings in all cases: 10 µM unless noted
# [1] = tested on: NCI-H23 lung
# [2] = tested on: NCI-H226 lung
# [3] = tested on: NCI-H322M lung
# [4] = tested on: HOP-62 NSCLC
# [5] = tested on: NCI-H460 lung
# [6] = tested on: HOP-92 NSCLC
# [7] = tested on: NCI-H522 lung
# [8] = tested on: A549/ATCC NSCLC
# [9] = tested on: 786-0 renal
# [10] = tested on: COLO 205 colon
# [11] = tested on: DU-145 prostate
# [12] = tested on: K-562 leukemia
# [13] = tested on: MALME-3M melanoma
# [14] = tested on: MDA-MB-231 breast
# [15] = tested on: RXF 393 renal
# [16] = tested on: SF-268 CNS
# [17] = tested on: SF-295 CNS
# [18] = tested on: SF-539 CNS
# [19] = tested on: UACC-257 melanoma
# [20] = tested on: M14 melanoma
Compound,growth [1],growth [2],growth [3],growth [4],growth [5],growth [6],growth [7],growth [8],growth [9],growth [10],growth [11],growth [12],growth [13],growth [14],growth [15],growth [16],growth [17],growth [18],growth [19],growth [20]
O=CNc1cc(Cl)cc(Cl)c1,102%,102%,104%,102%,104%,106%,95.4%,102%,104%,107%,109%,97.5%,103%,85.6%,113%,106%,102%,100%,97.4%,103%
CN1CCN(c2cnc(C(=O)Nc3cc(F)cc4cccnc34)cn2)CC1,39.6%,90.1%,83.9%,98.6%,103%,79.1%,22%,92.4%,56%,21.2%,72.3%,16.9%,42.2%,33.4%,–,93.7%,94.3%,71.8%,44.8%,–
COc1ccc(C2CC(c3cccc(Nc4ccncc4)c3)=NN2c2cc(Cl)cc(Cl)c2)cc1 (configuration not stated),80.2%,87.6%,75.9%,25.1%,-77.6% (active),54.9%,4.77% (active),26.5%,99.2%,-55.1% (active),13.3%,0.631% (active),-40.6% (active),44.7%,–,66.3%,72.4%,78%,62%,97%
O=C(/C=C\c1ccc(OCCCCCC[P+](c2ccccc2)(c2ccccc2)c2ccccc2)cc1)c1ccc2c(c1)OCCO2,3.95% (active),-0.25% (active),22.3%,-21.8% (active),-12.4% (active),-29.2% (active),-6.94% (active),12.1%,5.76% (active),-58.6% (active),6.93% (active),2.43% (active),-15.3% (active),2.28% (active),–,-4.06% (active),-17.4% (active),3.93% (active),-5.23% (active),-3.09% (active)
CCC(C)C(N)C(=O)NNc1n[nH]c(=S)n1N (configuration not stated),102%,101%,105%,105%,103%,97.6%,89%,102%,102%,116%,109%,102%,101%,101%,–,98.2%,103%,94.7%,99.4%,100%
CC(N)C(=O)NNc1n[nH]c(=S)n1N (configuration not stated),100%,97.1%,92%,106%,103%,94.6%,98%,102%,95.8%,111%,109%,107%,94%,105%,–,94.2%,94.7%,100%,98.8%,95.2%
O=S(=O)(NCCNc1nccc(-c2c(-c3ccc(F)c(O)c3)nc3sccn23)n1)c1ccccc1,72.2%,99.8%,96.1%,98.9%,75.3%,63.9%,59.3%,81.8%,113%,33.9%,77.5%,37.2%,1.46% (active),51.6%,–,84.5%,110%,94.3%,16.2%,–
O=C(CN1CCOCC1)Nc1ccc2ncnc(Nc3ccc(Oc4cccc(C(F)(F)F)c4)c(Cl)c3)c2c1,68.8%,75%,16.6%,73.9%,64.1%,53%,26%,51.2%,65.3%,76.9%,40.8%,35%,73.4%,60.1%,–,59.6%,63.5%,78.8%,83.3%,64%
CN1CCN(c2ccc3nc(-c4cc(C(C)(C)C)c(O)c(C(C)(C)C)c4)[nH]c3c2)CC1,92.6%,96%,81%,69.8%,3.88% (active),48.6%,75.5%,53.4%,55.4%,-56.7% (active),77.6%,-11.3% (active),-91.6% (active),38.6%,–,72.7%,93.7%,64.4%,-53.2% (active),11%
COc1ccc(-c2cnc(N)nc2-c2ccc(OC)cc2O)cc1,92.5%,99.8%,90.4%,110%,89.8%,57.8%,79.6%,93.1%,90%,113%,99.2%,80.4%,126%,99.4%,–,107%,101%,88.1%,112%,109%
CN(Cc1ccccc1)c1nc(Cl)c(C2CC(c3ccc(Cl)cc3)=Cc3[nH][nH]c(=O)c32)s1 (configuration not stated),98.3%,97.1%,110%,101%,92.7%,102%,89.7%,107%,89.4%,124%,104%,42.5%,104%,113%,–,92.1%,90.2%,88.1%,102%,107%
COc1cc(OC)cc(C2C3=C(COC3=O)Nc3cc(OC)ccc32)c1 (configuration not stated),12.1%,-3.11% (active),50.5%,22%,4.2% (active),52.6%,-40.5% (active),16.6%,11%,-74.1% (active),-30.2% (active),11.9%,71.6%,-7.98% (active),–,18.1%,10.9%,1.4% (active),45.5%,3.85% (active)
COc1ccc(-c2nc(SC)nc(N3CCOCC3)c2C#N)cc1,98.6%,95.4%,102%,88.5%,109%,71.2%,84%,95.2%,76.8%,99%,106%,97.5%,102%,92.2%,–,92.4%,98.8%,86.5%,112%,111%
O=C1CCCCCCCCC(O)C(O)CCCC(c2cccs2)O1 (configuration not stated),91%,99.5%,113%,87.6%,106%,82.7%,91.7%,82.7%,98.8%,108%,117%,96%,107%,84.8%,–,95.9%,93.7%,106%,60.9%,99.7%
COc1cc(-c2nc3occn3c2-c2ccnc(NCCNS(=O)(=O)c3ccc(Cl)cc3)n2)ccc1F,92.2%,73.2%,91.6%,93.3%,88.8%,78.5%,66.4%,82%,84.9%,86.5%,89.8%,58.9%,80.1%,78.3%,–,68.4%,88.6%,85.4%,90.2%,86%
COc1ccc(-c2cnnc3c(-c4cccc(C(F)(F)F)c4)cnn23)cc1,70.4%,60.9%,45.7%,3.24% (active),36%,52.7%,27.5%,63.5%,7.61% (active),135%,57.8%,86.3%,24.1%,72.9%,–,30.1%,-5.8% (active),15.9%,44%,78.7%
CN1C(=O)N(C)[C@H]2NC(NN)=N[C@H]21,103%,93.3%,91.2%,98.8%,103%,90.3%,102%,97.9%,99.8%,104%,114%,98.9%,94.3%,102%,–,94%,101%,102%,97.1%,100%

# From PubChem BioAssay (NCI)
